{"source": "PubChem BioAssay (Tox21)", "note": "A number with no mark means an inactive call. Activity calls are given as the source filed them. The call rests on the fitted dose curve; in most records, active means well fitted curve in the direction sought with a large enough effect in the repeat runs; inconclusive means weak or mixed curves; inactive means flat fitted curve, though single readings scatter. On the % scale 0 is the no-effect control and ±100 the full control effect.", "data": [{"assay": "qHTS assay to test for compound auto fluorescence at 535 nm (green) in HEK293 cells (AID 720680)", "conditions": "green autofluorescence 485/535 nm; series mostly up to 91.3 µM", "from_the_text": "U.S. Tox21 Program National Center for Advancing Translational Sciences [NCATS] NIH Chemical Genomics Center [NCGC] U.S. Environmental Protection Agency [EPA] National Institutes of Environmental Health Sciences [NIEHS] National Toxicology Program [NTP] U.S. Food and Drug Administration [FDA] Tox21 Assay Overview: Compound auto fluorescence often interferes with screening of the compound library against various biological targets and signaling pathways. Some of these compounds may have fluorophoric properties. Such properties may interfere with the assay outputs resulting in false positives and/or negatives. To decrease such complications and ensure the compound activities are relevant in terms of biological response, the Tox21 10K compound library was screened for auto fluorescence. From the fluorophores used as reporter signals in our screening assays, the auto fluorescence equivalencies of compounds against three fluorophores have been evaluated: Triamterene, Fluorescein and Rose Bengal sodium for blue, green and red fluorescence, respectively. The fluorescence intensities were measured using Excitation/Emission wavelengths at 405/460nm, 485/535nm and 540/590nm for blue, green and red labels, respectively. This assay includes the green fluorescence data.\nTox21 Assay Protocol Summary: 2,000 HEK293 cells in 5 uL of culture medium containing 10% dialyzed FBS per well were dispensed into black wall/clear bottom 1536-well plates using a Multidrop Combi Dispenser (Thermo Scientific). The assay plates were incubated for 4-5 hr at 37C to allow cell attachment to the well bottom, followed by the transfer of 23 nL compound or DMSO vehicle by a pintool work station (Kalypsys, San Diego, CA). After the assay plates were incubated overnight at 37C and 5% CO2, fluorescence intensities in the assay plates were measured by an Envision (PerkinElmer, Shelton, CT) plate reader using three labels for measuring blue, green and red fluorescence at […] 460, 535 and 590nm respectively.", "values": [{"smiles": "O=c1cccccc1O", "outcome": "inactive"}, {"smiles": "Cc1ccc(O)c2ncccc12", "outcome": "inactive"}, {"smiles": "CCN(Cc1cccnc1)C(=O)c1cccc(Cl)c1[C@]1(C)C(=O)N(Cc2ccc(OC)cc2OC)c2ccc(Cl)cc21", "outcome": "inactive"}, {"smiles": "CC(C)(C)CC(C)(C)c1ccc(OCCOCC[N+](C)(C)Cc2ccccc2)cc1", "outcome": "inactive"}, {"smiles": "CC[C@H](c1ccc(O)cc1)[C@@H](CC)c1ccc(O)cc1", "outcome": "inactive"}, {"smiles": "CCCCc1oc2ccc(NS(C)(=O)=O)cc2c1C(=O)c1ccc(OCCCN(CCCC)CCCC)cc1", "outcome": "inactive"}, {"smiles": "CCCCCCCCCCCCc1ccc(O)cc1", "outcome": "inactive"}, {"smiles": "On1ccccc1=S", "outcome": "inactive"}, {"smiles": "C=C(C)C(=O)OCC[N+](C)(C)C", "outcome": "inactive"}, {"smiles": "O=C1CCCCCN1SSN1CCCCCC1=O", "outcome": "inactive"}, {"smiles": "CCC(C)Nc1ccc(NC(C)CC)cc1", "note": "(stereo not given)", "outcome": "inactive"}, {"smiles": "CCc1cc(Cc2cc(CC)c(N)c(CC)c2)cc(CC)c1N", "outcome": "inactive"}, {"smiles": "NC(=O)CC[C@@H]1NC(=O)[C@H](Cc2ccccc2)NC(=O)[C@H](Cc2ccc(O)cc2)NC(=O)CCSSC[C@@H](C(=O)N2CCC[C@H]2C(=O)N[C@@H](CCCN=C(N)N)C(=O)NCC(N)=O)NC(=O)[C@H](CC(N)=O)NC1=O", "outcome": "inactive"}, {"smiles": "N#CSc1ccc(N)c([N+](=O)[O-])c1", "outcome": "inactive"}, {"smiles": "OCCCCCCCCCCCCBr", "outcome": "inactive"}, {"smiles": "OCCN(CCO)c1nc(N2CCCCC2)c2nc(N(CCO)CCO)nc(N3CCCCC3)c2n1", "outcome": "inactive"}, {"smiles": "Nc1ccc(N)c2ccccc12", "outcome": "inactive"}, {"smiles": "ON=C1CCCC1", "outcome": "inactive"}, {"smiles": "[Cl][Bi]([Cl])([c]1ccccc1)([c]1ccccc1)[c]1ccccc1", "outcome": "inactive"}, {"smiles": "Cc1cc(O)c(C(C)(C)C)cc1C(C)(C)C", "outcome": "inactive"}, {"smiles": "O=C(O)c1ccc(Cl)c(Cl)c1", "outcome": "inactive"}, {"smiles": "CC(=O)N1CCN(c2ccc(OC[C@H]3CO[C@](Cn4ccnc4)(c4ccc(Cl)cc4Cl)O3)cc2)CC1", "outcome": "inactive"}, {"smiles": "NNc1nc(-c2ccccc2)cs1", "outcome": "inactive"}, {"smiles": "O=C(O)c1cc(O)c2c(c1)C(=O)c1cccc(O)c1C2=O", "outcome": "inactive"}, {"smiles": "N/C(=N\\N=C\\c1ccc(Cl)cc1)N/N=C/c1ccc(Cl)cc1", "outcome": "inactive"}, {"smiles": "N=C1C=CC(=C(c2ccc(N)cc2)c2ccc(N)cc2)C=C1", "outcome": "inactive"}, {"smiles": "CN1CCC(Nc2ncc3ncnc(Nc4ccc(F)c(Cl)c4)c3n2)CC1", "outcome": "inactive"}, {"smiles": "CCCCCCCCCCCCCCCC[N+](C)(C)CCN(Cc1ccc(OC)cc1)c1ncccn1", "fluorescence, % of fluorescein": "-0.0029% [at 18.6 µM]"}, {"smiles": "CC[C@H]1O[C@]2(CC[C@@H]1C)C[C@@H]1C[C@@H](C/C=C(\\C)C[C@@H](C)/C=C/C=C3\\CO[C@@H]4[C@H](O)C(C)=C[C@@H](C(=O)O1)[C@]34O)O2", "outcome": "inactive"}, {"smiles": "O=C(c1ccc(F)cc1)C1CCN(CCn2c(=O)[nH]c3ccccc3c2=O)CC1", "outcome": "inactive"}, {"smiles": "CCc1cc(SCc2sc(-c3ccc(C(F)(F)F)cc3)nc2CN2CCN(c3ccc(OC)cc3)CC2)ccc1OCC(=O)O", "outcome": "inactive"}, {"smiles": "Fc1ccc(C(c2ccc(F)cc2)N2CCN(C/C=C/c3ccccc3)CC2)cc1", "outcome": "inactive"}, {"smiles": "CCCCCCCCCCCCCCCCCC[N+](C)(C)Cc1ccccc1", "outcome": "inactive"}, {"smiles": "Cc1ccc(-n2nc(C(C)(C)C)cc2NC(=O)Nc2ccc(OCCN3CCOCC3)c3ccccc23)cc1", "outcome": "inactive"}, {"smiles": "O=C(Nc1cccc(C(F)(F)F)c1)c1cc(Br)cc(Br)c1O", "outcome": "inactive"}, {"smiles": "CCN1/C(=C/C=C/c2sc3ccccc3[n+]2CC)Sc2ccccc21", "outcome": "inactive"}, {"smiles": "C[C@@H]1C[C@H]2[C@@H]3CCC4=CC(=O)C=C[C@]4(C)[C@@]3(Cl)[C@@H](O)C[C@]2(C)[C@@]1(OC(=O)c1ccco1)C(=O)CCl", "fluorescence, % of fluorescein": "-0.0241% [at 18.6 µM]"}, {"smiles": "Nc1c2ccccc2nc2ccccc12", "outcome": "inactive"}, {"smiles": "CCCCCCC[N+](CC)(CC)CCCCc1ccc(Cl)cc1", "fluorescence, % of fluorescein": "0.0325% [at 18.6 µM]"}, {"smiles": "Cc1c(C)c2c(c(C)c1O)CCC(C)(COc1ccc(CC3SC(=O)NC3=O)cc1)O2", "note": "(stereo not given)", "outcome": "inactive"}]}]}
